High-throughput results: PubChem BioAssay, National Center for Advancing Translational Sciences (NCATS)
RORgamma inh: inhibitors of mouse ROR gamma transcriptional activity; P51450; Drosophila S2 Gal4-RORgamma UAS-luciferase reporter, 20 h; Potency, µM (top dose mostly 53.6 µM), for the others: at the highest dose activity change, negative = inhibition, usual class: inhibitors; 5.4% of 310,000 active; AID 2551; further: nearly all actives have a fitted effect of over 60% in size
Target sequence (P51450 whole entry, looked up, the tested form may be a part): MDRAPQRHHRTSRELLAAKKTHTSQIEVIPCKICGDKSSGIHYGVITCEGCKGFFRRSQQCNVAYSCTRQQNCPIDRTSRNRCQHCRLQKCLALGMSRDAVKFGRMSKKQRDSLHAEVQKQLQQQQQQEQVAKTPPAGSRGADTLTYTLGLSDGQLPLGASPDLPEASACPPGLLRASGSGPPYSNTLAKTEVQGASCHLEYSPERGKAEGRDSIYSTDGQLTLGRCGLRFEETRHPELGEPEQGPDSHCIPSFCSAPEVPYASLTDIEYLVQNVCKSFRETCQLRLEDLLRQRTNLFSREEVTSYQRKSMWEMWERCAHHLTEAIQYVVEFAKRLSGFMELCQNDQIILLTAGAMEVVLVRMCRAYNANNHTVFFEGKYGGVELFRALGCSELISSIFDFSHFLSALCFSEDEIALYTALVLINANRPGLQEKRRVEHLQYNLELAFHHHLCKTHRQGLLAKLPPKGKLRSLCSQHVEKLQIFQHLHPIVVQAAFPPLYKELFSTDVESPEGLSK
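A Gal4/UAS one-hybrid system in insect cells: metallothionein-promoter Gal4–ROR gamma fusion plus Photinus luciferase reporter. Copper sulfate 700 uM final, 20 hr ambient incubation, luminescent detection after 10 min with reagent.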
ELG1 DNA repair: inhibitors of ELG1-dependent DNA repair in HEK293T cells; HEK293T ELG1-luciferase reporter, luminescence, 16 h; DNA damage induced by 5-fluorouridine; Potency, µM (series often up to 46.1 µM), for inactives: at the top dose activity change, negative = inhibition, usual class: inhibitors; 2.3% of 330,000 active; AID 504467; further: nearly all actives have a fitted effect of over 55% in size
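Luminescence from the luciferase reporter, measured 30 min after ONE-Glo reagent at room temperature, was the read-out. Beforehand, 2,000 cells per well were exposed for 16 hr at 37 °C to 5-fluorouridine together with compound or vehicle.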
12-LOX inh: ALOX12 (human) lipoxygenase inhibition | Potency, µM (titrated, usually from 108 µM), for inactives: at the top dose activity change, negative = inhibition, hits mostly inhibitors | purified 12hLO, xylenol orange hydroperoxide absorbance | P18054 | 1.1% of 580,000 active
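Purified human 12hLO (150 nM final) in 25 mM Hepes, 0.01% Triton X-100, pH 7.0 was preincubated 15 min at room temperature with compound. Then 40 uM arachidonic acid was added, 30 min. Hydroperoxide was read by Fe-XO absorbance ratio 573/405 nm.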
TDP1 cell noCPT: qHTS for Inhibitors of human tyrosyl-DNA phosphodiesterase 1 (TDP1): qHTS in cells in absence of CPT; DT40 Tdp1-/- hTDP1 cells, no CPT, ATP luminescence, 48 h; Potency, µM (highest dose often 46.2 µM), inactives show top-dose activity change, negative = growth inhibition, usual class: inhibitors; 15% of 420,000 active; AID 686978, 2013; further: nearly all actives have a fitted effect of over 55% in size
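A cellular qHTS used chicken DT40 cells lacking endogenous Tdp1 but carrying stably transfected human TDP1. Compounds were applied without camptothecin, and cell growth kinetics were judged by ATP-dependent luminescence after ≥48 hr.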
TDP1 cell CPT: growth inhibition of DT40 Tdp1-/-;hTDP1 cells with camptothecin (screen for TDP1 inhibitors); AID 686979; 12% of 420,000 active; chicken DT40 Tdp1-/-;hTDP1 cells + 20 nM CPT, ATP luminescence, 48 h; Potency, µM (series often up to 46.2 µM), inactives show at the highest dose activity change, negative = growth inhibition, hits mostly inhibitors; further: nearly all actives have a fitted effect of over 55% in size
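Chicken DT40 Tdp1-/- cells complemented with human TDP1, 400 cells/well, exposed to compounds plus 20 nM camptothecin for at least 48 h at 37 C; viability read as ATP content by CellTiter-Glo luminescence.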
VP16 counter: counter-screen for ROR gamma inhibitors: Gal4-VP16 reporter | 3.5% of 310,000 active | AID 2546 | Potency, µM (top dose mostly 53.6 µM), for inactives: at the highest dose activity, negative = inhibition, actives largely listed as inhibitors | Drosophila S2 Gal4-VP16 UAS-luciferase, luminescence, 20 h;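 further: Gal4-VP16 expression switched on by copper sulfate through the metallothionein promoter; nearly all actives have a fitted effect of over 50% in size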
An asterisk follows results filed as active; i = inactive; ? = inconclusive; . = not tested or not shown; [ ] = remark or other dose. Sampled rows, rich in hits. Any-hit rate of the full collection: about 15%. The call rests on the fitted dose curve; in most records, active means well fitted curve in the direction sought with a large enough effect; inconclusive means small, poorly fitted or top-dose-only effect, or another doubt; inactive means no such curve, though single readings can be large; an effect the other way counts as inactive or inconclusive. On the % scale 0 is the no-effect control and ±100 the full control effect; potency means the concentration at half of the fitted maximal effect.

SMILES	RORgamma inh	ELG1 DNA repair	12-LOX inh	TDP1 cell noCPT	TDP1 cell CPT	VP16 counter
CN1CCN(c2ccc(S(=O)(=O)N3CCCCC3)cc2[N+](=O)[O-])CC1	10%	?	?	-7%	4%	0%
Cc1ccc(S(C)(=O)=O)cc1C(=O)Nc1cccc(S(=O)(=O)N2CCCCCC2)c1	.	12µM*	0%	-6%	?	.
COC(=O)c1c(N)n(-c2cc(Cl)cc(Cl)c2)c2nc3ccccc3nc12	.	.	0%	9.2µM*	16µM*	.
Cc1ccc(C)c(Cn2c3ccccc3c3cnn(CC(=O)N4CCCCC4)c(=O)c32)c1	.	.	-24%	-3%	?	.
COCCNC(=O)c1c(N)n(/N=C/c2cccs2)c2nc3ccccc3nc12	-8%	?	145%[57.4 µM]	16µM*	?	-4%
COc1nc2c(cc1CNC(=O)c1ccc(F)cc1)C(=O)N(C1CCCC1)C2	.	.	46%	.	.	.
CC(C)c1ccc(NC(=O)c2cc(S(=O)(=O)NCCc3ccccc3)ccc2F)cc1	.	.	-2%	10µM*	15µM*	.
COC(=O)c1ccc(-c2sc3nc(N4CCOCC4)c4c(c3c2N)CC(C)(C)OC4)o1	-2%	5.2µM*	83%	?	?	4%
O=C(c1ccco1)N1CCN(Cc2c(Cl)cccc2Cl)CC1	8%	?	3%	9.2µM*	?	-1%
O=C(NNC(=S)Nc1ccc(F)c(Cl)c1)c1ccccc1Br	?	?	?	?	?	-28%
O=C(c1ccc(=O)[nH]n1)N1CCN(S(=O)(=O)c2ccc3ccccc3c2)CC1	-2%	16µM*	7%	-21%	4%	6%
CCC(CC)NC(=O)c1ccc(N(C)C)cc1	.	.	2%	.	.	.
CC(C)CNC(=O)c1cccc(Cn2cc(Cl)cn2)c1	26%	-3%	-20%	-22%	-17%	14%
CCCOc1ccc(NC(=O)CC2C(=O)N(c3ccc(F)cc3)C(=O)N2CC(C)C)cc1 (stereo not drawn)	.	.	-14%	?	?	.
Cc1cc(OCCn2c(CNC(=O)c3ccco3)nc3ccccc32)ccc1Cl	.	.	21%	.	.	.
CC/C(O)=C(\C#N)c1nnc2n1CCCCC2	13µM*	-5%	-3%	1%	-15%	?
CCn1c(N2CCN(Cc3ccc(Cl)cc3Cl)CC2)nc2c1c(=O)[nH]c(=O)n2C	.	.	-7%	.	.	.
COc1ccc(-c2nc(C3CC3)nc3c2CCN(CCC(C)C)CC3)cc1	.	.	4%[6.33 µM]	.	.	.
COc1ccc(C2c3sc(=O)[nH]c3SC3C4CCC(C4)C23)cc1OC (stereo not drawn)	-9%	-12%	-35%	?	?	4%
O=C(CC1CCc2ccccc21)N1CCCN(c2ncccn2)CC1 (stereo not drawn)	.	.	0%	.	.	.
COC(=O)NNC(=S)Nc1ccc(Br)cc1	14µM*	13%	135%	23%	?	-15%
CN1CCN(C(=O)c2cccc(-c3cnc4cnc(-c5ccccc5Oc5ccccc5)cn34)c2)CC1	.	.	10%	13µM*	18µM*	.
COc1ccc(-c2c(C#N)c(N)nc(Sc3ccc(Cl)cc3)c2C#N)cc1	7%	?	?	-30%	-12%	0%
CCCc1ccc(S(=O)(=O)N2CCN(C(=O)NCC3CN(CC(C)C)CCO3)CC2)cc1 (stereo not drawn)	.	.	-3%	.	.	.
C/C(=N/NC(=O)CNC(=O)c1cccs1)c1ccco1	11%	7%	28%	-1%	13%	2%
SMILES	RORgamma inh	ELG1 DNA repair	12-LOX inh	TDP1 cell noCPT	TDP1 cell CPT	VP16 counter
O=C(Nc1ccc(O)c2c(=O)cc(-c3cccc(Cl)c3)oc12)c1ccc(F)cc1	-4%	21%	-19%	13µM*	?	-11%
Cn1c(=O)c2c(nc(NCc3ccccc3)n2CCCc2ccccc2)n(C)c1=O	6%	?	-5%	5.2µM*	9.2µM*	-7%
CCOC1CCCc2oc(-c3ccsc3)c(-c3cnc(OC)nc3)c21 (stereo not drawn)	.	.	?	23µM*	?	.
O=C(N/N=C/c1ccc[nH]1)c1ccc(Cl)cc1	3.2µM*	?	-21%	-22%	-1%	10µM*
COCCNC(=O)CS(=O)(=O)Cc1nc(-c2ccccc2C)oc1C	.	.	30%	.	.	.
CC(=O)Nc1ccc(C(=O)OCC(=O)NCc2ccccc2)cc1	6%	1%	-12%	21µM*	?	-5%
c1ccc(CNc2nc(-c3ccccn3)nc3ccccc23)cc1	2.5µM*	-8%	0%	3.7µM*	3.7µM*	3.5µM*
Cc1n[nH]c(C)c1CCCCOc1ccccc1	16µM*	?	-10%	?	?	?
COc1ccc2c(c1)C[C@]1(C)c3ccccc3C(=O)N(Cc3ccccc3)[C@H]21	.	.	-27%	6.3µM*	16µM*	.
CCc1nn2c(ncc3c(=O)n(-c4n[nH]c(C)n4)ccc32)c1-c1ccccc1	.	.	-5%	.	.	.
CN(Cc1ccc(Cl)cc1)C(C(=O)NC1CC1)c1ccc(F)cc1 (stereo not drawn)	.	.	0%	.	.	.
Cc1ccc(C(=O)NCCN2C3=NC[C@H](C(C)C)N3C[C@H]2Cc2ccc(O)cc2)cc1Br	0%	4%	-27%	10µM*	5.2µM*	-8%
Cn1c(/C(C#N)=C/c2cccc(O)c2)nc2ccccc21	-11%	?	-9%	?	21µM*	-10%
Cc1onc(-c2ccccc2Cl)c1C(=O)Nc1nnc(-c2ccc(F)cc2)s1	?	-2%	18%	-27%	-4%	-12%
COCCCNC(=O)CCc1ncc(-c2ccc(F)cc2F)o1	.	.	21%	.	.	.
CN1CCN(CCCNC(=O)c2ccc(/C=C3\Oc4ccccc4N(Cc4ccccc4F)C3=O)cc2)CC1	?	?	-22%	21µM*	?	?
CCCC(=O)N(C1CC(C)C(C#N)(C#N)C1(C#N)C#N)N(C)C (stereo not drawn)	33%	?	0%	2.3µM*	1.3µM*	0%
